ARNT TACC3 PPI – disruptors of ARNT/TACC3 protein interaction, primary screen, biochemical, AlphaScreen, single concentration | AlphaScreen His-ARNT PAS-B/GST-TACC3 binding, luminescence; TACC3 fragment carries E629A point mutation | 390,000 tested, 0.66% active | Transforming acidic coiled-coil-containing protein 3 (Homo sapiens), Q9Y6A5 | inhibition, % at 9.99 µM;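 active means mean inhibition of replicates at least 50% and at least half of replicates each reaching 50%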
PvdQ acylase – P. aeruginosa PvdQ acylase inhibitors, primary screen, biochemical, fluorescence, plate reader and imaging, single point. AID 488965, 2010. inhibition, % at 10 µM. purified PvdQ acylase. PvdQ acylase [Pseudomonas aeruginosa LESB58]. 340,000 tested, 0.063% active; in the data active means inhibition above about 30%, passing the limit was not always enough
ERAP1 inh – human ERAP1 aminopeptidase inhibitors, primary screen, biochemical, single point, plate reader; Endoplasmic reticulum aminopeptidase 1 (Homo sapiens), Q9NZ08; recombinant ERAP1, Leu-AMC fluorescence, 60 min; inhibition, % at 10.7 µM; 340,000 tested, 0.15% active; AID 652197, 2013;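 active means mean replicate inhibition of at least 30%, or all replicates individually reaching that 30% level; inactive means mean below 30% and not every replicate reaching it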
rRNA inh HTS – reduced GFP signal of wild-type E. coli, primary screen, bacterial rRNA inhibitor project, GFP/RFP fluorescence, OD600, single point | 350,000 tested, 1.6% active | E. coli WT GFP vs humanized-ribosome RFP mutants, 24 h; active compounds read low; DMSO median 0, no signal -100 | GFP signal change (wild-type ribosome), % (no concentration beside the values);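 active means significant combined selectivity score with lowered wild-type GFP, culture density cut under 30%, mutant RFP and density less affected; inactive means any of these conditions unmet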
F508del corr – F508del CFTR correction, initial screen, CFBE line, single point. 350,000 tested, 0.36% active. activity (quench increase), % at 7.58 µM. CFBE cells, YFP halide quenching; stimulated with forskolin plus potentiator P3; % fluorescence drop versus neutral controls;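 active means mean added fluorescence quench of at least 8% versus neutral control, with both replicates also reaching 8%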;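 further: cells transiently co-express mutant CFTR-F508del with the halide-sensitive YFP; corrector assay measuring rescue of mutant channel to the surface after 24 h compound exposure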
Large screens that a line does not name were inactive. The list is not random: actives were taken first. Their share in the collection is about 2.1%.

C/C(=N\NC(=O)c1cc(C)nc2ccccc12)c1ccncc1	none
CCn1c(=O)c([N+](=O)[O-])c(NCc2ccco2)c2ccccc21	none (no result: ARNT TACC3 PPI, PvdQ acylase, ERAP1 inh)
CC(C)C#Cc1cnc2c(c1)C(=O)N([C@H](C)CO)C[C@@H](C)[C@@H](CN(C)C(=O)CCN1CCCCC1)O2	none (no result: PvdQ acylase)
C[C@H]1CCCCO[C@H](CN(C)C(=O)CCCN(C)C)[C@@H](C)CN([C@@H](C)CO)C(=O)c2cc(NC(=O)NC3CCCCC3)ccc2O1	none (no result: PvdQ acylase)
COc1ccc(C(CNC(=O)c2ccc(Cl)c(S(=O)(=O)N3CCCC3)c2)N2CCCC2)cc1 (stereo not given)	none
CC#CCOCC1CNC(=O)O1 (stereo not given)	F508del corr 18 (no result: ARNT TACC3 PPI, PvdQ acylase, rRNA inh HTS)
O=C(Nc1cccc(Cl)c1)c1ccc(S(=O)(=O)NCC2CCCO2)cc1 (stereo not given)	rRNA inh HTS -21
O=C(N/N=C/C=C/c1cccc([N+](=O)[O-])c1)C(O)c1ccccc1 (stereo not given)	none
COc1cnc(N(C)C)nc1Sc1ccc(Cl)cc1	none (no result: ERAP1 inh, rRNA inh HTS, F508del corr)
C=CCOc1c(/C=N\NC(N)=O)cccc1OC	none
Cc1ccc2nc(SCC(=O)c3ccc(O)cc3O)[nH]c2c1	rRNA inh HTS -23
CCn1c(=O)c2cc(C(=O)N3CCN(C)CC3)sc2c2ccccc21	none
NC(=O)COc1ccc(Nc2nnc(-c3ccc(O)cc3)c3ccccc23)cc1	rRNA inh HTS -25 (no result: ERAP1 inh)
O=[N+]([O-])c1ccccc1S(=O)(=O)Oc1ccc(/C=N/n2cnnc2)cc1	none (no result: ERAP1 inh, rRNA inh HTS, F508del corr)
CCCCn1c(N)c(N(CCOC)C(=O)C2CCCN(C(=O)c3ccc(Cl)cc3)C2)c(=O)[nH]c1=O (stereo not given)	ERAP1 inh 62
CCCCCC/C=N/Nc1nnc(Cc2ccc(OC)c(OC)c2)c(=O)[nH]1	ARNT TACC3 PPI 54
CCSc1nnc(-c2ccncc2)o1	none (no result: ERAP1 inh, rRNA inh HTS, F508del corr)
Oc1ccc(/C=N/Nc2ccnc3cc(Cl)ccc23)c(O)c1	rRNA inh HTS -33
Cn1c(COc2ccc(F)cc2)nc2ccccc21	none
CC(C)NC(=O)N(C)C[C@H]1Oc2ccc(N(C)C)cc2C(=O)N(C)C[C@@H]1C	none (no result: ARNT TACC3 PPI, PvdQ acylase, ERAP1 inh, F508del corr)
O=C(C1CCCO1)N1CCN(C(=S)Nc2ccc(F)c(Cl)c2)CC1 (stereo not given)	rRNA inh HTS -29
Cc1nnc(NC(=O)c2ccc(S(=O)(=O)N3CC(C)OC(C)C3)cc2)o1 (stereo not given)	ARNT TACC3 PPI 64
N#Cc1cccc(-c2ccc([C@@H]3[C@H]4CN(Cc5ccccc5F)CCCCN4[C@H]3CO)cc2)c1	none (no result: PvdQ acylase)
CCOc1ccc(C(=O)NCC(=O)OCC(=O)Nc2cccc(S(=O)(=O)N3CCCC3)c2)cc1	none
CN(C)CC(=O)N[C@@H]1CC[C@H](CCn2cc(C3CCCCC3)nn2)O[C@@H]1CO	none (no result: PvdQ acylase)
O=C(NNc1ccc([N+](=O)[O-])cc1[N+](=O)[O-])C1C2CCCCC21 (stereo not given)	none (no result: ARNT TACC3 PPI, F508del corr)
CO[C@@H]1CN(C)C(=O)c2cc(NC(=O)NC3CCCCC3)ccc2OC[C@@H](C)NC[C@H]1C	none (no result: PvdQ acylase)
O=C(CSc1cccc2cccnc12)OCC(=O)c1ccccc1	ARNT TACC3 PPI 53 (no result: ERAP1 inh, rRNA inh HTS, F508del corr)
Cc1ccc2nc(NC(=S)NC(=O)c3ccco3)sc2c1	rRNA inh HTS -15.4 (no result: ARNT TACC3 PPI)
COc1cccc(S(=O)(=O)N[C@H]2CC[C@@H](CCNC(=O)Nc3cc(F)ccc3F)O[C@@H]2CO)c1	none (no result: PvdQ acylase)
CC(/C=N/NC(=O)c1cc(-c2ccc(C)s2)[nH]n1)=C\c1ccccc1	none (no result: F508del corr)
CCOc1ccc2nc(SCC(=O)Nc3cccc(S(=O)(=O)NC4=NCCCCC4)c3)[nH]c2c1	rRNA inh HTS -27
O=C(CCCN1C(=O)C(=Cc2ccc3c(c2)OCO3)SC1=S)Nc1ccc(C(=O)O)c(O)c1	rRNA inh HTS -26 (no result: ARNT TACC3 PPI, PvdQ acylase, ERAP1 inh)
CCCNC(=O)Nc1ccc2c(c1)OC[C@H](C)N(CCC(F)(F)F)C[C@@H](C)[C@@H](OC)CN(C)C2=O	none (no result: PvdQ acylase, ERAP1 inh)
